Screening results as filed in PubChem.
In the library only some 2.3% were active in any assay of this set; here they are far more common.
M1 antag – blocks human M1 muscarinic receptor; CHO-K1 hM1, Fluo-8 calcium fluorescence, ACh EC80 antagonist; 360,000 compounds, 1.3% hits; inhibition, % at 3 µM;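 active = percent inhibition above its own plate's cutoff, namely the mean of that plate's compound wells plus 3 SD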;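 note: peak over basal fluorescence ratio during 140 s after agonist addition; 0% = ACh EC80 plus DMSO and 100% = DMSO alone without agonist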
Target sequence (P11229 whole entry, looked up): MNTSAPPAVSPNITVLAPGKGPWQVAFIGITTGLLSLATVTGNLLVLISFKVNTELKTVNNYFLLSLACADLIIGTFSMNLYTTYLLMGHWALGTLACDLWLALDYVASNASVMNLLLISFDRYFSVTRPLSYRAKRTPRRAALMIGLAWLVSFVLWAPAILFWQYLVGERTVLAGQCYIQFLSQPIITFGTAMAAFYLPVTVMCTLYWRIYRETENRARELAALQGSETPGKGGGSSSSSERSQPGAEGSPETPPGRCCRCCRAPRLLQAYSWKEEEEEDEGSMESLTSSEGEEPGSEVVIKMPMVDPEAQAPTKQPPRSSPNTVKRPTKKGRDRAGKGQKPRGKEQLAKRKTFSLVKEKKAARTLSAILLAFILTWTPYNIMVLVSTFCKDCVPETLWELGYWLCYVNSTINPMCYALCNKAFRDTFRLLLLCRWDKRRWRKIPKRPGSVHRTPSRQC
CHO-K1 Ca antag – nonselective inhibitor or artifact in parental CHO-K1 cells. ATP-induced calcium, Fluo-8 fluorescence. AID 602250. inhibition, % at 3 µM. 360,000 compounds, 0.6% hits;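 active = inhibition above a per-plate cutoff, the plate's mean sample inhibition plus 3 SD, cut at about 24% in these data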;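 note: 0% = DMSO plus EC80 ATP and 100% = DMSO alone without ATP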
M1 ag – agonists of human M1 muscarinic receptor | P11229 | CHO-K1 hM1, Fluo-8 calcium fluorescence, agonist mode; 0% DMSO, 100% acetylcholine EC100 | activation, % at 3 µM | 360,000 compounds, 0.33% hits;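 active = activation above the run's mean compound activation plus 3 SD, cut at about 16% in these data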;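 note: peak over basal fluorescence ratio within a 140 s kinetic read after compound addition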
M1 PAM parental – nonselective activator or artifact in parental CHO-K1 calcium assay. ATP EC20, Fluo-8 calcium fluorescence; 0% at ATP EC20, 100% at ATP max. AID 602247. 360,000 compounds, 0.02% hits. activation, % at 3 µM;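 active = activation above the run cutoff, the mean activation of all test compounds plus 3 SD, cut at about 40% in these data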;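 note: peak over basal fluorescence ratio in a 140 s read after ATP addition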
CHO-K1 Ca ag – nonselective activator or artifact in parental CHO-K1 cells; Fluo-8 calcium fluorescence; scaled to maximal ATP response, vehicle zero; activation, % at 3 µM; 360,000 compounds, 0.48% hits; AID 602248; in the data active = activation above about 15%;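 note: untransfected CHO-K1 host cells lacking M1 receptor as counterscreen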
CHRM1 PAM – potentiates human M1 receptor response to acetylcholine; activation, % at 3 µM; P11229; 360,000 compounds, 0.088% hits; CHO-K1 hM1, Fluo-8 calcium fluorescence, ACh EC20; 0% = ACh EC20, 100% = maximal ACh; in the data active = activation above about 19%, passing the limit was not always enough
The depositor's hits bear a star; . = no result shown.

SMILES	M1 antag	CHO-K1 Ca antag	M1 ag	M1 PAM parental	CHO-K1 Ca ag	CHRM1 PAM
Cc1cccc(C)c1NC(=O)COC(=O)c1cccc2c1C(=O)c1ccccc1C2=O	5	-6	-5	1	1	-1
CCC1c2ccc(C)n2CCN1C(=O)Nc1ccc(F)cc1 (stereo unspecified)	6	26*	-3	-7	7	-3
O=C1/C(=C/c2cccc(F)c2)Oc2cc(O)ccc21	-1	-14	7	-7	15*	-2
CCOC(=O)c1c(C)[nH]c(C(=O)N2CCC(C(=O)OCC)CC2)c1C	3	-4	-1	12	2	2
Cc1nc2ccc(Br)cc2c2c1CC(CO)O2 (stereo unspecified)	12	11	-8	-12	0	-6
C=CCn1c2ccccc2c2nnc(SCN3C(=O)c4ccccc4C3=O)nc21	46*	5	0	14	6	-22
O=C(NCCc1cccc(Cl)c1)c1ccc(Cl)c([N+](=O)[O-])c1	-2	2	-7	5	5	-12
COc1ccc(OCCOC(=O)Nc2ccccc2)cc1	31*	4	-4	4	1	-1
CCN1C(=O)CC(C(=O)Nc2ccc(F)cc2)SC1=Nc1ccc2c(c1)OCO2 (stereo unspecified)	12	10	-1	15	3	-3
N#CC(Sc1ccccn1)c1ccc(Cl)cc1Cl (stereo unspecified)	39*	10	-10	11	4	-29
CN(C)c1ccc(-c2nnc(-c3ccccc3F)o2)cc1	-10	10	0	3	19*	5
Cc1ccc(C(=O)N[C@@H](Cc2ccccc2)C(=O)N2CCC3(CC2)NCCc2[nH]cnc23)cc1C	47*	-7	-6	0	1	-20
COC(=O)c1ccc(OC)c(CSc2nnc(COc3ccc(Cl)cc3)o2)c1	7	24*	-2	-6	0	3
CC(=O)N(C)c1ccc(NC(=O)Nc2ccc(C)c(C)c2)cc1	27*	14	1	-2	7	-18
Cc1ccc(S(=O)(=O)Nc2ccc(NC(=O)c3c(F)c(F)c(F)c(F)c3F)cc2)cc1	22	-7	24*	15	15	-4
CC(Sc1nncs1)C(=O)Nc1ccc2c(c1)OCCO2 (stereo unspecified)	-4	25*	-2	9	0	10
CCN(CC)c1ccc(NC(=O)CSc2nc3ccccc3c(=O)n2-c2cc(S(=O)(=O)N(C)C)ccc2C)cc1	11	24*	-5	-14	-1	-11
O=C(NCc1nc(-c2ccc(C(F)(F)F)cc2)no1)Nc1cc(Cl)cc(Cl)c1	13	35*	2	-3	7	-1
CCc1nc2c(OCCC3CCCCC3)cccn2c1N(C)C(=O)c1ccc(OC)cc1	-5	-3	-8	5	-1	-8
Cc1ccc[n+](CC(=O)c2cc3ccccc3oc2=O)c1	90*	-16	-11	21	2	-35
COc1cc(CNC(=O)C2CCCC2)cc(OC)c1OC	-26	-10	1	12	1	27*
CCn1c(=O)cc(OCC(=O)NCCCN2CCCC2=O)c2ccccc21	-4	-12	5	10	0	19
COCC(=O)Nc1nc(-c2ccc([N+](=O)[O-])cc2)cs1	-10	-17	-3	16	4	9
CN(C)C(=O)c1ccc(Nc2nc(-c3cccs3)nc3ccccc23)cc1	26*	18	-2	-2	5	-15
CSC(=NNC(=O)c1ccc(O)cc1)SC	2	-3	-3	9	0	2
SMILES	M1 antag	CHO-K1 Ca antag	M1 ag	M1 PAM parental	CHO-K1 Ca ag	CHRM1 PAM
C=CCOn1c(=O)c(-c2cccs2)[n+]([O-])c2ccccc21	15	28*	-4	-10	0	-9
CC(C)c1nn2c(=O)cc(O)nc2s1	-9	1	-5	6	0	8
COC(=O)c1ccc(Cl)c(NC(=O)CN(c2ccccc2)S(=O)(=O)c2ccc(OC)cc2)c1	12	2	-9	14	4	-13
COc1ccc(C2=NN(C(=O)CCC(=O)O)C(c3ccccc3)C2)cc1 (stereo unspecified)	-5	-8	-3	9	0	4
COC(=O)c1ccc(COc2ccc(/C=N/Nc3nc(C)cc(=O)[nH]3)cc2)cc1	-10	-12	-3	13	0	5
N#Cc1c(-c2ccccc2)cc(-c2ccccc2)nc1SCCC(=O)O	-7	-5	0	-1	3	5
C[N+]1(C)CCCC(OC(=O)C(O)(c2ccccc2)c2ccccc2)C1 (stereo unspecified)	99*	9	-9	-2	0	-26
CCc1nc2ccc(C(=O)N3CCCC(C(N)=O)C3)cn2c1N(CCC(C)C)CCN(C)C (stereo unspecified)	-8	10	-3	15	1	7
O=C(NC1CCCC1)C1CCN(C(=O)c2ccc(-c3ccccc3)cc2)CC1	-10	-14	-6	8	2	9
CCCN=C1CC(C)(C)CC(=O)/C1=C(/O)CCC	11	4	-6	16	18*	-4
CN1CCN(C(=O)Nc2ccc3c(c2)N(C)C(=O)c2ccccc2S3)CC1	-12	-18	-7	5	0	9
Oc1ccc(N=Nc2ccc3c(c2)OCCO3)c2ncccc12	32*	22	12	-3	17*	-12
Cc1cccc(NC(=O)C2CCN(S(=O)(=O)c3c(C)noc3/C=C/c3ccco3)CC2)n1	5	-5	-3	15	4	-3
O=C(c1[nH]c(C(F)(F)F)nc1-c1ccccc1)N1CCN(c2ccccc2)CC1	-20	9	2	0	1	0
Cc1ccc(/C(N)=N/OC(=O)C(C)c2ccc([N+](=O)[O-])cc2)cc1 (stereo unspecified)	-9	-1	-5	9	1	-3
COc1ccc2[nH]cc(CCNS(=O)(=O)c3ccc(C)cc3)c2c1	-6	2	14	14	26*	5
COc1ccc(O)c(C(=O)c2coc(=N)c(C(=O)Nc3ccc(SC(F)F)cc3)c2)c1	30	9	0	-5	17*	-13
C[C@@H](O)CNC(=O)c1[nH]cnc1C(=O)N[C@H](C)c1ccccc1	0	1	-1	6	0	-6
O=C(Cn1c(C(F)(F)F)nc2ccccc21)N/N=C/c1ccco1	-6	11	-10	10	17*	13
Cc1ccc(NC(=O)C(OC(=O)c2ccc(O)cc2)c2ccccc2)cc1Cl (stereo unspecified)	-5	-12	-6	27	0	11
COc1cccc(-c2ccc(NC(=O)C3CCCN(Cc4ccco4)C3)cc2)c1 (stereo unspecified)	-2	-7	-3	9	2	3
COc1ccc(NC(=O)N(C)C[C@H]2Oc3ccc(NS(=O)(=O)c4c(C)noc4C)cc3C(=O)N([C@H](C)CO)C[C@@H]2C)cc1	-12	-9	-2	17	0	14
